Compound activity from PubChem BioAssay.
Sampled rows, rich in hits. Any-hit rate of the full collection: about 7.8%.
MARV entry inh – qHTS for inhibitors of binding or entry into cells for Marburg Virus; AID 540276, 2011; Marburg virus pseudotyped entry inhibition, cell reporter; 300,000 tested, 1.8% active; Potency, µM (series often up to 37.8 µM), hits mostly inhibitors; calls by dose curve; tested in HEK293 cells
HCMV inh – qHTS Assay for inhibitors of the human cytomegalovirus (HCMV); HFF cells, HCMV-luciferase reporter, 72 h; active compounds read low; activity change, negative = inhibition, % at 57.5 µM; 410,000 tested, 4.5% active; AID 1259415, 2018; in the data active = activity change below about -60%; inconclusive = no clear call, values can overlap the other calls; inactive = above about -39%
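Compounds were evaluated in HFFs infected with an HCMV luciferase reporter virus (MOI 1 PFU/cell). Luciferase in lysates collected 72 h post infection served as the replication measure.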
HCV inh – qHTS Assay for Inhibitors of Hepatitis C Virus (HCV) | Huh7.5.1 HCVcc-Cre infection, luciferase reporter, 44 h | Potency, µM (top dose mostly 41.8 µM), most hits filed as inhibitors | 340,000 tested, 3.4% active | AID 651820, 2012; active = well fitted inhibition curve with a large enough effect; inconclusive = small, poorly fitted or top-dose-only effect, or another doubt; inactive = no such curve, though single readings can be large or run the other way
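Seed cells (1,000/well) for 4 h; treat with compound and infect with HCVcc-Cre, moi about 0.5. Incubate 44 h, then detect luciferase activity.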
Vaccinia Venus – qHTS for Stage-Specific Inhibitors of Vaccinia Orthopoxvirus: Venus Reporter Primary qHTS | 330,000 tested, 0.46% active | Vaccinia virus Venus reporter expression, fluorescence | Potency, µM (highest dose often 36.5 µM), hits mostly inhibitors | AID 720580, 2013; calls by dose curve; tested in A549 cells; note: nearly all actives have a fitted effect of over 30% in size
Vaccinia mCherry – qHTS for Stage-Specific Inhibitors of Vaccinia Orthopoxvirus: mCherry Reporter Primary qHTS. Vaccinia virus mCherry reporter infection, fluorescence. Potency, µM (top dose mostly 36.5 µM), most hits filed as inhibitors. 310,000 tested, 0.63% active; calls by dose curve; tested in A549 cells; note: nearly all actives have a fitted effect of over 35% in size
Lassa entry inh – qHTS for Inhibitors of binding or entry into cells for Lassa Virus. Lassa virus pseudotype entry inhibition, cell reporter. Potency, µM (titrated, usually from 37.9 µM), actives largely listed as inhibitors. 300,000 tested, 1.2% active; calls by dose curve; tested in HEK293 cells; note: nearly all actives have a fitted effect of over 50% in size
Of the large screens only hits and unclear results are named; the others gave an inactive call.

O=C(NNC(=O)c1ccncc1)Nc1ccc(Cl)cc1	MARV entry inh inconclusive
CCOC(=O)n1c(=O)oc2ccccc21	HCMV inh -96.0
COc1ccc(C2C=C(c3ccc(Cl)cc3)Nc3nc(-c4ccc(Cl)cc4)nn32)cc1 (centres undefined)	MARV entry inh inconclusive, HCMV inh -101, Vaccinia Venus inconclusive, Vaccinia mCherry inconclusive, Lassa entry inh inconclusive (no result: HCV inh)
CC1(C(=O)Nc2cccc(C(F)(F)F)c2)Cc2ccccc2C(=O)O1 (centres undefined)	none (no result: HCV inh)
Cn1c(=O)c2c(nc(SCC(=O)N3CCc4ccccc43)n2Cc2ccccc2)n(C)c1=O	none (no result: MARV entry inh, HCMV inh, Vaccinia Venus, Vaccinia mCherry, Lassa entry inh)
Cc1cccc(N2CC(C)Cn3c2nc2c3c(=O)n(CC(=O)O)c(=O)n2C)c1 (centres undefined)	MARV entry inh inconclusive (no result: HCV inh)
Cc1ccc(C(=O)N2C(=O)C(c3ccccc3)Oc3ccccc32)cc1 (centres undefined)	MARV entry inh 7.9µM, Vaccinia Venus inconclusive, Vaccinia mCherry inconclusive, Lassa entry inh inconclusive
CCc1ccccc1NC(=S)N(CCCN(C)C)Cc1cc2cc3c(cc2[nH]c1=O)OCO3	MARV entry inh inconclusive, HCMV inh -75.2
Cc1nn(-c2ccc(C(=O)N3CCN(S(=O)(=O)c4ccccc4C(F)(F)F)CC3)cc2)c(C)c1Cl	none (no result: MARV entry inh, Vaccinia Venus, Vaccinia mCherry, Lassa entry inh)
CCOC(=O)[C@]12Cc3cc(OC)ccc3[C@H]1N(C1CCCCC1)C(=O)c1ccccc12	HCMV inh -101.0, Vaccinia Venus inconclusive, Vaccinia mCherry inconclusive (no result: MARV entry inh, HCV inh, Lassa entry inh)
COc1cc(OC)cc(C(=O)N2CCC(c3ccncc3)CC2)c1	none (no result: MARV entry inh, HCV inh)
Cc1cccc(NS(=O)(=O)c2ccc3oc(=O)c4ncn(C)c4c3c2)c1C	Lassa entry inh inconclusive (no result: MARV entry inh, HCV inh)
Cc1nc(-c2ccccc2)sc1CCNC(=O)c1ccco1	none (no result: MARV entry inh, HCV inh)
Cc1ccc(NC(=O)c2ccc(CN3CCc4ccccc4C3)cc2)cc1	MARV entry inh inconclusive, HCMV inh -79, HCV inh inconclusive, Vaccinia mCherry inconclusive, Lassa entry inh inconclusive
CCOC(=O)[C@]12Cc3cc(C)ccc3[C@H]1N(C)C(=O)c1cc(OC)ccc12	HCMV inh -109.2, Vaccinia Venus inconclusive, Vaccinia mCherry inconclusive (no result: MARV entry inh, HCV inh, Lassa entry inh)
CC1CCCCN1S(=O)(=O)c1ccc2c(c1)oc(=O)n2CC(=O)Nc1ccc(Cl)cc1 (centres undefined)	none (no result: MARV entry inh, HCV inh)
O=C(Cn1c(SCC(=O)Nc2ccc(F)cc2)nc2ccccc21)NCc1ccc(Cl)cc1	HCMV inh -74, Vaccinia mCherry inconclusive, Lassa entry inh inconclusive (no result: MARV entry inh, HCV inh)
Clc1ccc(/C=C/c2ccc3ccccc3n2)c(Cl)c1	none (no result: MARV entry inh, HCMV inh, HCV inh, Lassa entry inh)
COc1ccc(CNC(=O)c2ccc3nc(C(C)C)oc3c2)cc1OC	none (no result: MARV entry inh, HCV inh)
CS(=O)(=O)Nc1cccc(C(=O)CC2(O)C(=O)Nc3ccccc32)c1 (centres undefined)	HCMV inh -68 (no result: Vaccinia Venus, Vaccinia mCherry)
O=C(CSc1n[nH]c(-c2ccccn2)n1)Nc1cccc(Cl)c1	MARV entry inh inconclusive, HCMV inh -98.2, HCV inh 10µM, Vaccinia mCherry inconclusive, Lassa entry inh inconclusive
COc1ccccc1CN(Cc1cc2cc(C)ccc2[nH]c1=O)Cc1nnnn1Cc1ccco1	MARV entry inh 13µM, HCV inh 13µM, Vaccinia Venus inconclusive, Lassa entry inh inconclusive (no result: Vaccinia mCherry)
CC(=O)c1ccc(NC(=O)C2CCC(CNS(=O)(=O)c3cccs3)CC2)cc1 (centres undefined)	none (no result: HCV inh)
Cc1cc(C)c(C2=NOC3C4CCC(C4)C23)c(C)c1 (centres undefined)	HCMV inh -63
COc1ccc(S(=O)(=O)N2CCCCCC2)cc1C(=O)NCc1ccccc1Cl	Lassa entry inh inconclusive
O=C(Nc1ccc2c(c1)OCO2)Nc1ccc2c(c1)OCO2	none (no result: MARV entry inh, Vaccinia Venus, Vaccinia mCherry, Lassa entry inh)
COc1cc(NC(=O)Cc2nn(C)c(=O)c3ccccc23)cc(OC)c1	MARV entry inh inconclusive, HCMV inh -88, HCV inh 10µM, Vaccinia Venus inconclusive (no result: Vaccinia mCherry)
CCCCOc1ccc(CN(CCO)CCO)cc1[N+](=O)[O-]	none (no result: Vaccinia Venus, Vaccinia mCherry)
Cc1ccc(Cc2c(C)nc3nc(SCC(=O)NCCCN4CCCCCC4)nn3c2C)cc1	MARV entry inh inconclusive, HCMV inh inconclusive, HCV inh inconclusive
COc1ccc([C@@H]2[C@@H](C(=O)N3CCOCC3)CC(=O)N2C(=O)c2ccccc2)cc1	none (no result: MARV entry inh, HCV inh, Vaccinia Venus, Vaccinia mCherry, Lassa entry inh)
Cn1nc(CC(=O)N2CCN(c3ccccc3)CC2)c2ccccc2c1=O	MARV entry inh inconclusive, Lassa entry inh inconclusive
